Assay outcomes: PubChem BioAssay, several laboratories
LYPLA1 inh – LYPLA1 (human) inhibition in PME1 counter-screen | recombinant LYPLA1, FP-Rh probe fluorescence polarization | inhibition, % at 5.9 µM | 320,000 compounds, 0.16% hits | AID 2174;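 active means inhibition above the mean of all tested compounds plus 3 SD, set per campaign, cut at about 14% in these data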;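 further: inhibitors block serine hydrolase probe labeling of LYPLA1 so polarization falls; 0% = enzyme with DMSO and 100% = wells lacking LYPLA1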
Hck-Nef inh – human Hck-Nef kinase inhibition | P08631 | Recombinant Hck-YEEI plus Nef, Z-Lyte FRET kinase assay | inhibition, % at 20 µM | 220,000 compounds, 0.68% hits | AID 463187;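 active means Hck-Nef kinase inhibition above about 50%, limit read from the data; inactive means inhibition below that limit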;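 further: 0% = DMSO with Hck plus Nef and 100% = Hck alone without Nef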
p97 ATPase inh – blocks human p97 ATPase activity; recombinant p97 ATPase, Kinase-Glo ATP luminescence, 3 h; inhibition, % at 8 µM; 220,000 compounds, 0.42% hits; in the data active means inhibition above about 15%;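 further: 0% = DMSO vehicle and 100% = wells lacking enzyme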
LYPLA2 inh – LYPLA2 (human) inhibition in PME1 counter-screen. inhibition, % at 5.9 µM. O95372. recombinant LYPLA2, FP-Rh probe fluorescence polarization. 320,000 compounds, 0.38% hits;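 active means inhibition above the screen-wide mean plus 3 SD, limit set per campaign, cut at about 26% in these data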;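 further: 0% = LYPLA2 with DMSO and 100% = wells lacking LYPLA2 enzyme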
PREPL inhibitor – inhibits the human prolyl oligopeptidase-like enzyme; recombinant PREPL, fluorescence polarization activity-based probe; inhibition, % at 5.96 µM; 320,000 compounds, 0.68% hits; AID 2751;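 further: 0% = enzyme with DMSO and 100% = wells lacking enzyme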
Target sequence (Q4J6C6 whole entry, looked up): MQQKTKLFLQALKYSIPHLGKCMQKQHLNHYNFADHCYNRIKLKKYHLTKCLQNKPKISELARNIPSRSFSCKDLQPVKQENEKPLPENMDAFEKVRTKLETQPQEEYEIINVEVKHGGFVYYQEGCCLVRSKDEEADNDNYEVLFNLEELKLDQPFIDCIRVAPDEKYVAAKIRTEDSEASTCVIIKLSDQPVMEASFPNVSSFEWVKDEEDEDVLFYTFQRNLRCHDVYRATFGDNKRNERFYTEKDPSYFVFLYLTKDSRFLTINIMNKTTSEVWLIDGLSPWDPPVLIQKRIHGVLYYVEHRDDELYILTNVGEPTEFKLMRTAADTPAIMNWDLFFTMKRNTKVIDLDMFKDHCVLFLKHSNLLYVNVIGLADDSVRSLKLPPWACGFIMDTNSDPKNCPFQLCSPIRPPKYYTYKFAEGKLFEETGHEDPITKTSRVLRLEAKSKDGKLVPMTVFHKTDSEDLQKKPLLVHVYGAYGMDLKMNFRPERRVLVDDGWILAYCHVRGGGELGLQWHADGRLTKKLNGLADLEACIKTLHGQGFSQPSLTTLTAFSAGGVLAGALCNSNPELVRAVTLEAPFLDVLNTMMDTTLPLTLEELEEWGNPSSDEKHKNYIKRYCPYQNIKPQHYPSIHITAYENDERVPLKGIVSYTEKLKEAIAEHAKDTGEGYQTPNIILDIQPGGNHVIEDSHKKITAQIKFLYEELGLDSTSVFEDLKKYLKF
Rin1-Abl PPI inh – blocks binding of human Rin1 to Abl | inhibition, % at 7.35 µM | AID 588664 | 360,000 compounds, 0.4% hits | TR-FRET Rin1/Abl binding, biochemical | P00519+Q13671; in the data active means inhibition above about 5%, passing the limit was not always enough
PREPL inh cf – human PREPL inhibition, confirmation; 2,000 compounds, 67% hits; inhibition, % at 5.96 µM; shares compounds with PREPL inhibitor; AID 2803; recombinant PREPL, fluorescence polarization activity probe;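 further: 0% = protein with DMSO and 100% = wells lacking protein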
Starred values were filed as active, the others as inactive; nt = no result shown. A selection: hits, their analogues and other compounds. The true share with any hit is near 1.7%. Unless noted, no stated cut-off is given here; in the data, active means inhibition above about 43%; inactive means the rest.

SMILES	LYPLA1 inh	Hck-Nef inh	p97 ATPase inh	LYPLA2 inh	PREPL inhibitor	Rin1-Abl PPI inh	PREPL inh cf
Nc1ccccc1N=Nc1ccccc1N	0.3	nt	nt	1.7	49.9*	-6.8	43.2*
O=C(Nc1ccc(Nc2ccncc2)cc1)c1ccc([N+](=O)[O-])cc1	2.1	24.0	3.9	7.5	5.5	-5.9	nt
CCN1C(=O)[C@H]2[C@H]3CN=C(SCc4ccc(C(=O)OC)cc4)N3[C@@](C)(C(=O)OC)[C@H]2C1=O	nt	nt	nt	nt	nt	-0.4	nt
Cc1ccc([C@@H]2[C@@H]3C(=O)N(C)C(=O)[C@@H]3[C@]3(Cc4ccccc4)C(=O)N(Cc4ccccn4)CC(=O)N23)o1	-0.7	nt	nt	-4.7	1.8	3.5	nt
CCCCCCSc1cccc(-c2nc3ccc(C)cn3c2NC2CCCCC2)c1	-0.3	nt	nt	1.1	7.6	1.0	nt
NNc1ncnc2sc3c(c12)CCC3	1.7	21.9	-2.3	-1.9	43.9*	-1.5	21.9
Cc1ccsc1/C=N/N=C1\C(=O)Nc2ccccc21	3.0	2.0	0.3	0.6	52.9*	-6.4	51.6*
COc1ccc2cc1Oc1ccc(cc1)CC1c3c(cc(OC)c4c3Oc3cc5c(cc3O4)CCNC5C2)CCN1C (stereo not given)	-2.3	2.5	14.0	3.8	50.8*	7.4	51.6*
Cc1nnc(N/N=C/c2cccc(C(F)(F)F)c2)n1N	-0.5	nt	nt	-4.2	2.9	2.2	nt
COc1cc(/C=N/NC(=O)c2ccc(Cn3cc([N+](=O)[O-])cn3)o2)cc(Br)c1O	-1.9	18.1	6.2	-2.6	4.7	-0.9	nt
CCC(CO)Oc1cc(NCc2cccc(Cl)c2)c2ncn(C(C)C)c2c1 (stereo not given)	nt	nt	nt	nt	57.1*	1.1	38.3
CC(NC(=O)c1ccc(Cl)cc1)c1nnc(SCC(=O)NC2=NCCS2)n1C (stereo not given)	0.2	nt	nt	1.2	5.6	-1.6	nt
CC(C)[C@H](CN1CCC[C@H]1CN1C(N)=NC[C@@H]1Cc1ccccc1)N1C[C@@H](Cc2ccccc2)N(CCc2ccc(Cl)c(Cl)c2)C1=N	nt	nt	nt	nt	53.2*	-2.5	53.4*
CC1=Nc2nc(N3CCCCCC3)c(C#N)c3c4c(nc(c23)N1)N(c1ccc2ccccc2c1)C(=O)C4	-4.5	nt	nt	4.7	63.1*	-2.4	60.6*
Cc1ccc2nc(-c3ccccn3)c(NC3CCCC3)n2c1	0.9	29.3	-0.3	4.3	64.1*	0.6	69.7*
CN1Cc2sc(NC(=S)NC(=O)c3ccccc3)c(C#N)c2CC1(C)C	-1.5	8.6	0.9	10.6	58.4*	nt	18.8
O=c1cc(CO)oc(CN2CCN(Cc3ccccc3)CC2)c1O	-2.6	0.4	3.7	-3.7	6.9	5.2	nt
CC(=O)N1CCN(c2ccc(NCc3cccc(C)c3)cc2)CC1	1.7	nt	nt	0.8	59.2*	0.1	34.4
CCN1/C(=C/c2cccc[n+]2C)Sc2ccc(OC)cc21	-2.1	nt	nt	1.8	47.7*	-14.8	46.1*
Cc1ccc(C)c(NC(=O)CN2C(=O)NC(C)(c3ccc4c(c3)OCCO4)C2=O)c1 (stereo not given)	0.5	nt	nt	1.2	3.6	4.9	nt
CC[n+]1ccc(C)c2cc(P(=O)(c3ccccc3)c3ccccc3)ccc21	-2.8	23.5	1.5	-2.6	57.0*	-11.7	41.3
COc1cc(OC)c(-n2cc(-c3ccc(OC)c(OC)c3)[nH]c2=S)cc1Cl	nt	nt	nt	nt	nt	4.2	nt
COc1ccc(CC2(CO)CCN(S(=O)(=O)c3cccc4cccnc34)CC2)cc1	-2.0	nt	nt	7.3	50.5*	0.9	41.9
CC(C)C[C@@H](C(=O)NC1CCN(Cc2ccccc2)CC1)N1C(=O)N2CCc3c([nH]c4ccccc34)[C@@]2(C)C1=O	-0.1	nt	nt	3.5	43.5*	0.5	32.9
N#Cc1c(Cl)nc(N/N=C/c2ccccc2)c(Cl)c1Cl	-1.7	1.8	4.0	-0.8	5.2	-2.1	nt
COc1ccc(C2=NN(C(=O)CSc3nc(=O)n4cccc(C)c4n3)C(c3ccc(C)cc3)C2)cc1 (stereo not given)	-3.1	nt	nt	-4.2	15.1	-0.2	nt
Cc1ccc(CNc2ccc3nnc(-c4ccccc4)n3n2)cc1	-1.5	-3.9	3.4	-3.2	-0.5	0.2	nt
CC1CCC(C(C)C)C(OC(=O)C[n+]2cc(-c3ccc(Cl)cc3)n3c2CCCCC3)C1 (stereo not given)	1.7	10.7	0.6	1.7	46.9*	3.1	44.0*
COc1cc(/C=C2/NC(=O)NC2=O)ccc1OCC(=O)Nc1ccc(F)cc1	2.4	nt	nt	5.2	86.6*	-0.2	10.2
